According to PubChem BioAssay (Tox21):
Values joined by “and” are separate entries in the source; they are usually repeats but may differ in a detail not shown here. Equal entries are not always repeated. Values without a mark were called inactive. Inconclusive results are not listed. A call without a number means that no potency is given here. Active and inactive are the calls of the source. Unless noted, the call rests on the fitted dose curve; in most records, active means well fitted curve in the direction sought with a large enough effect in the repeat runs; inconclusive means weak or mixed curves; inactive means no such curve, though single readings can be large; an effect the other way counts as inactive or inconclusive.

Key:
[1] = qHTS assay to identify small molecule antagonists of the estrogen receptor alpha (ER-alpha) signaling pathway using the BG1 cell line in the presence of 0.1 nM 17-beta-estradiol - cell viability counter screen (AID 1259241); further: nearly all actives have a fitted effect of over 40% in size; further: potency means the concentration at half of the fitted maximal effect
Procedure, shortened: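 Measures cytotoxicity alongside the ER-alpha antagonist readout: VM7Luc4E2 cells, charcoal-stripped serum, 0.1 nM 17beta-estradiol final, 22 hr compound incubation at 37C, CellTiter-Fluor fluorescence.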

[2] = qHTS assay to identify small molecule antagonists of the androgen receptor (AR) signaling pathway using the MDA cell line in the presence of 0.5 nM R1881 - cell viability counter screen (AID 1259242); further: nearly all actives have a fitted effect of over 45% in size; further: potency means the concentration at half of the fitted maximal effect
Procedure, shortened: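 Concentration-response screen of compounds for toxicity in MDA-kb2 reporter cells: 16 hr at 37C with 0.5 nM R1881, endpoint live-cell protease fluorescence measured in the reporter wells.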

[3] = target: Estrogen receptor (Homo sapiens) (UniProt P03372); experiment: qHTS assay to identify small molecule antagonists of the estrogen receptor alpha (ER-alpha) signaling pathway using the BG1 cell line in the presence of 0.1 nM 17-beta-estradiol (AID 1259244); further: nearly all actives have a fitted effect of over 50% in size; further: potency means the concentration at half of the fitted maximal effect
Procedure, shortened: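 Compounds were tested against 0.1 nM (final) 17beta-estradiol in VM7Luc4E2 cells, which express full-length ER-alpha and an ERE-luciferase reporter; luminescence was recorded following 22 h exposure.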

[4] = qHTS assay to identify small molecule HDAC inhibitors (AID 1259364);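 further: wild-type HCT-116 cells with endogenous class I/II HDAC activity; top concentration of the series differs between compounds; nearly all actives have a fitted effect of over 45% in size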
Procedure, shortened: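 Screening used wild-type human colon HCT-116 cells incubated overnight, dosed with compounds for 2 hours, and assayed with a homogeneous luminogenic HDAC I/II reagent for 30 minutes at room temperature.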

[5] = qHTS assay to identify small molecule HDAC inhibitors - cell viability counter screen (AID 1259365); further: nearly all actives have a fitted effect of over 50% in size; further: potency means the concentration at half of the fitted maximal effect
Procedure, shortened: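 Following a 2hr exposure of overnight-plated wild-type HCT-116 cells to DMSO-delivered compounds, CellTiter-Glo was added and luminescence recorded after 30min at room temperature.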

[6] = qHTS assay to identify small molecule agonists of the sonic hedgehog signaling (Shh) pathway - cell viability counter screen (AID 1259366); further: nearly all actives have a fitted effect of over 50% in size; further: potency means the concentration at half of the fitted maximal effect
Procedure, shortened: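 After a 4hr attachment at 37C, NIH/3T3 cells bearing an integrated Gli1-driven luciferase reporter were dosed with compounds. Treatment lasted 24hr, with the final hour including CellTiter-Fluor for a fluorescence viability measurement.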

[7] = qHTS assay to identify small molecule antagonists of the sonic hedgehog signaling (Shh) pathway - cell viability counter screen (AID 1259367); further: nearly all actives have a fitted effect of over 55% in size; further: potency means the concentration at half of the fitted maximal effect
Procedure, shortened: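 Fluorescence read-out (CellTiter-Fluor, 1 hr at 37C) taken after 23 hr compound treatment of 3T3 Gli1-Luc cells stimulated with conditioned medium. Cells were seeded at 2,000 per well and pre-incubated 4 hr.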

[8] = qHTS assay to identify small molecule agonists of the sonic hedgehog signaling (Shh) pathway (AID 1259368; calls by dose curve;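 further: NIH/3T3-derived 3T3Gli1-Luc cells carrying a stable Gli1-driven firefly luciferase reporter; series mostly up to about 92 µM; nearly all actives have a fitted effect of over 15% in size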)
Procedure, shortened: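 Hedgehog pathway agonism scored by increased firefly luciferase luminescence in 3T3Gli1-Luc cells treated 24 hr at 37 C; detection used a 30 min room-temperature reagent incubation.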

[9] = qHTS assay to identify small molecule antagonists of the sonic hedgehog signaling (Shh) pathway (AID 1259369; calls by dose curve; further: nearly all actives have a fitted effect of over 45% in size; further: potency means the concentration at half of the fitted maximal effect)
Procedure, shortened: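 NIH/3T3 stable Gli1-Luc clone, 2,000 cells/well, 4hr settle; cpd + conditioned medium 24hr; Luc reagent 30min RT; luminescence.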

[10] = target: Estrogen receptor beta (Homo sapiens) (UniProt Q92731); experiment: qHTS assay to identify small molecule agonists of the estrogen receptor beta (ER-beta) signaling pathway (AID 1259377; active means well fitted activation curve with a large enough effect in the signal ratio in the repeat runs, not every such curve was filed as active; the % refers to the signal ratio)
Procedure, shortened: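 In HEK293T cells bearing a UAS-beta-lactamase reporter under ER-beta control, DMSO-delivered compounds were incubated for 16 hr at 37C. Activity was detected as fluorescence 2 hours after LiveBLAzer B/G FRET substrate addition.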

[11] = qHTS assay to identify small molecule antagonists of the estrogen receptor beta (ER-beta) signaling pathway - cell viability counter screen (AID 1259382); further: nearly all actives have a fitted effect of over 55% in size; further: potency means the concentration at half of the fitted maximal effect
Procedure, shortened: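 Readout: luminescence, CellTiter-Glo, same wells as bla assay. System: ER-beta-UAS-bla GripTite HEK293T, 2% charcoal-stripped FBS. Exposure: compounds plus 1nM 17-beta-estradiol, 16 hr, 37C.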

[12] = target: Estrogen receptor (Homo sapiens) (UniProt P03372); experiment: qHTS assay to identify small molecule agonists of the estrogen receptor alpha (ER-alpha) signaling pathway in the presence of an antagonist (AID 1259383; calls by dose curve; further: top concentration of the series differs between compounds; nearly all actives have a fitted effect of over 15% in size)
Procedure, shortened: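 Quantitative HTS confirmation: compounds titrated at 15 concentrations onto estrogen-deprived VM7Luc4E2 cells carrying a four-ERE luciferase construct, with ICI-182,780 present at 10.0nM final. Signal is luminescence after 22hr exposure.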

[13] = qHTS assay to identify small molecule agonists or antagonists of the thyroid stimulating hormone receptor (TSHR) signaling pathway - wild type cell line counter screen (AID 1259384; calls by dose curve)
Procedure, shortened: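 Wild-type Hek293 cells, 800/well, 18 h at 37C, then compound with Ro20-1724 for 30 min RT. cAMP by HTRF (cAMP-d2/anti-cAMP cryptate), 1 h RT, fluorescence read. 15 concentrations, triplicates.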

[14] = target: Thyrotropin receptor (Homo sapiens) (UniProt P16473); experiment: qHTS assay to identify small molecule antagonists of the thyroid stimulating hormone receptor (TSHR) signaling pathway (AID 1259385; calls by dose curve; further: nearly all actives have a fitted effect of over 20% in size; further: potency means the concentration at half of the fitted maximal effect)
Procedure, shortened: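 TSHR-HEK293 cells (800/well) plated 18 h, then compounds with Ro20-1724 and TSH at 1.5 ng/mL final, 30 min at room temperature. cAMP quantified by HTRF (cAMP-d2/anti-cAMP-cryptate, 1 h); 15 concentrations in triplicate.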

[15] = qHTS assay to identify small molecule agonists of the androgen receptor (AR) signaling pathway in the presence of an antagonist - cell viability counter screen (AID 1259379); further: nearly all actives have a fitted effect of over 25% in size; further: potency means the concentration at half of the fitted maximal effect
Procedure, shortened: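 MDA-kb2 viability measured by CellTiter-Fluor fluorescence in the same wells as the luciferase signal; nilutamide 3.0uM final; 15-point compound titration; 16 hr at 37C.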

[16] = target: Androgen receptor (Homo sapiens) (UniProt P10275); experiment: qHTS assay to identify small molecule agonists of the androgen receptor (AR) signaling pathway in the presence of an antagonist (AID 1259381; calls by dose curve; further: nearly all actives have a fitted effect of over 15% in size)
Procedure, shortened: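 Luminescent ONE-Glo read, 30min at room temperature, follows 16hr compound exposure (15 concentrations) of MDA-kb2 cells at 37C, 0% CO2, with nilutamide added at 3.0uM final.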

[17] = target: Estrogen receptor beta (Homo sapiens) (UniProt Q92731); experiment: qHTS assay to identify small molecule antagonists of the estrogen receptor beta (ER-beta) signaling pathway (AID 1259378; active means well fitted inhibition curve with a large enough effect in the signal ratio in the repeat runs, not every such curve was filed as active; the % refers to the signal ratio; further: potency means the concentration at half of the fitted maximal effect)
Procedure, shortened: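 ER-beta-UAS-bla HEK293T cells in 2% charcoal-stripped FBS medium treated with compound plus 1nM final 17-beta-estradiol for 16 hr at 37C. Beta-lactamase reporter read by FRET substrate fluorescence after 2 hours at room temperature.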

[18] = qHTS assay to identify small molecule agonists of the estrogen receptor beta (ER-beta) signaling pathway - cell viability counter screen (AID 1259380); further: nearly all actives have a fitted effect of over 30% in size; further: potency means the concentration at half of the fitted maximal effect
Procedure, shortened: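 Measured: luminescence from CellTiter-Glo after 30 min at room temperature, added to wells already read for the LiveBLAzer FRET reporter (2 hr substrate); ER-beta-UAS-bla HEK293T cells had 16 hr compound treatment at 37C, 5% CO2.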

Chain of Thyrotropin receptor (Homo sapiens) (P16473 whole entry, looked up): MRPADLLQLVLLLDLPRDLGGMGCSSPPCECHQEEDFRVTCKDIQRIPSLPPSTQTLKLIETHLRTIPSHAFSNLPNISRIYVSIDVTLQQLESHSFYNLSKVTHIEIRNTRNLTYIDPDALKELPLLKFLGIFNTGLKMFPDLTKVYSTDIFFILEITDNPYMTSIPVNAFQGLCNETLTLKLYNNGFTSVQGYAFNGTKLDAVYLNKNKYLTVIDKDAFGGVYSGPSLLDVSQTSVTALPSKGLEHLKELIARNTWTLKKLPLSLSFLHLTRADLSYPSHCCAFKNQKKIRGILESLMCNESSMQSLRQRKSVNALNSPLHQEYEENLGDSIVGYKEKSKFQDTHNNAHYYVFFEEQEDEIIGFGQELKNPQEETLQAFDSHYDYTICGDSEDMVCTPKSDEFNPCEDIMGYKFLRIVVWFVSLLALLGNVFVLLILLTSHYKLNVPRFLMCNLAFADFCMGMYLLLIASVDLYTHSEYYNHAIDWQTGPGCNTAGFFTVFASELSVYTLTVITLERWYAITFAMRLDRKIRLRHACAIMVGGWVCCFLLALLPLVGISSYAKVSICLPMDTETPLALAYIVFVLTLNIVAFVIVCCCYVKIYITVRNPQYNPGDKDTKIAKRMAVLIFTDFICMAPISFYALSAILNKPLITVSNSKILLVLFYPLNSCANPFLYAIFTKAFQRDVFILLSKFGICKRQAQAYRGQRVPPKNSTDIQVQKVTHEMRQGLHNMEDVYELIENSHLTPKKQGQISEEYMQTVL
Chain of Estrogen receptor beta (Homo sapiens) (Q92731 whole entry, looked up): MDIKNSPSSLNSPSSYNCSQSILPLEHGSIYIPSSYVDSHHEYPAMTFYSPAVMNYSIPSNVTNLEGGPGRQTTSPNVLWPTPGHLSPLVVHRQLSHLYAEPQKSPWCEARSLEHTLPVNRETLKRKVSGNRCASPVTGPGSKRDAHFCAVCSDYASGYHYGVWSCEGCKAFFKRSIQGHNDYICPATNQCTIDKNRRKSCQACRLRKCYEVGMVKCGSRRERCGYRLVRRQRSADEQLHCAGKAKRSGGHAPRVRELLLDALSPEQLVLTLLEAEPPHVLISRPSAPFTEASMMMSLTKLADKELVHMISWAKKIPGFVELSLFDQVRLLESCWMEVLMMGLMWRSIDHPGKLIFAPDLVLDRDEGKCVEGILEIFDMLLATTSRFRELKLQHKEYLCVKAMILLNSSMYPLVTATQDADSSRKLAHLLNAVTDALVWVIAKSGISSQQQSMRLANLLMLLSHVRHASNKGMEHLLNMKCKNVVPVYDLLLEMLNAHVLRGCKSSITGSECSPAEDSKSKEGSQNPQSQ
Chain of Estrogen receptor (Homo sapiens) (P03372 whole entry, looked up): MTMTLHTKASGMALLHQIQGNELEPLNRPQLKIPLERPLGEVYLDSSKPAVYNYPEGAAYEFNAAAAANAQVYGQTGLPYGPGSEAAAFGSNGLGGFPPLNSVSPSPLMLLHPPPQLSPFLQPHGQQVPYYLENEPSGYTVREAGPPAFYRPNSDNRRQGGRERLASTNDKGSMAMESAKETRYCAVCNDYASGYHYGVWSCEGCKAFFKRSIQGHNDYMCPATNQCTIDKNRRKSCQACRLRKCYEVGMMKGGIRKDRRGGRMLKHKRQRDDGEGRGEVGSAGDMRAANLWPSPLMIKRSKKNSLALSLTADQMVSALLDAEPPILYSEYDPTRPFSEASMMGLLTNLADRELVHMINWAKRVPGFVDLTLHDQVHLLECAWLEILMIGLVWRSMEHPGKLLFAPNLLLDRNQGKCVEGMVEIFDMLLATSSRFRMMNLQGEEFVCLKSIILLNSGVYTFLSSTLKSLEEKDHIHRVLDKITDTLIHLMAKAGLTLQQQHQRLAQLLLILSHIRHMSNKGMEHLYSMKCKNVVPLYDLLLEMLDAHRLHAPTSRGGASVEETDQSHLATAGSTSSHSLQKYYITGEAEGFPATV
Chain of Androgen receptor (Homo sapiens) (P10275 whole entry, looked up): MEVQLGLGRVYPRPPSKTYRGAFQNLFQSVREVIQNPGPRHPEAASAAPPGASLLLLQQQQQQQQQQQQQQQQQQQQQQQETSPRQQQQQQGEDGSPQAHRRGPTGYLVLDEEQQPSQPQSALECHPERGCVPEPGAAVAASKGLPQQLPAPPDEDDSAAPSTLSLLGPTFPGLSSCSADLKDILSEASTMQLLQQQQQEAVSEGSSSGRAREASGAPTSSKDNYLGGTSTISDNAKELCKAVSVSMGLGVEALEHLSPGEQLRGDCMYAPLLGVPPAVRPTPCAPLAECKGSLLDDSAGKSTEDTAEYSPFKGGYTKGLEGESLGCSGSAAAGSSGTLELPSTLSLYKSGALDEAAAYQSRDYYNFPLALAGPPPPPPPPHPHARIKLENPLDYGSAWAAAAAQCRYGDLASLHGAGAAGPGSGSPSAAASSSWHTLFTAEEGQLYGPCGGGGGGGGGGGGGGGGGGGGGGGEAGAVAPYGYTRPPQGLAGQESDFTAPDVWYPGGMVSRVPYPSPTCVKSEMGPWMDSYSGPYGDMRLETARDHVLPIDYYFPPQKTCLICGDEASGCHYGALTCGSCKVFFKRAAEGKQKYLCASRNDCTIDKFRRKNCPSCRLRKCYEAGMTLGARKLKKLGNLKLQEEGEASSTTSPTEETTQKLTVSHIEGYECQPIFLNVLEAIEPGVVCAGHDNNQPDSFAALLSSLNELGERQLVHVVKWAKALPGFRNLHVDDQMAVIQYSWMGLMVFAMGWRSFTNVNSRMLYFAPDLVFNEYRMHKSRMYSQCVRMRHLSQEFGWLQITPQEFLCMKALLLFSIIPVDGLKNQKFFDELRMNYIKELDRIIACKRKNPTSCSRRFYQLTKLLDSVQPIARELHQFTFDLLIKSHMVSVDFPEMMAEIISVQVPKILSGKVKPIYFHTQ

SMILES | Potency [1] | Potency [2] | Potency [3] | Potency [4] | Potency [5] | Potency [6] | Potency [7] | Potency [8] | Potency [9] | Potency [10] | Potency [11] | Potency [12] | outcome [13] | Potency [14] | Potency [15] | Potency [16] | Potency [17] | Potency [18]
O=C(NO)C1(NS(=O)(=O)c2ccc(Oc3ccc(F)cc3)cc2)CCOCC1 | inactive | inactive | 61.1 µM (active) | inactive | inactive | inactive | inactive | inactive | inactive | inactive | inactive | inactive | inactive | inactive |  |  |  | 
c1cc(C(c2ccc(OCC3CO3)cc2)c2ccc(OCC3CO3)cc2)ccc1OCC1CO1 (centres undefined) | inactive | inactive | inactive | inactive | inactive | 61.1 µM (active) |  | inactive | 54.5 µM (active) |  | inactive | inactive | inactive |  | inactive | inactive |  | 
CC(=O)OCC(C)OC(C)=O (centres undefined) | inactive | inactive | inactive | inactive | inactive | inactive | inactive | inactive | 68.6 µM (active) | inactive |  | inactive | inactive | inactive | inactive |  | inactive | inactive
O=CC=C(c1ccccc1)c1ccccc1 | inactive | inactive | 69.1 µM (active) | inactive | inactive | 49 µM (active) |  | inactive |  |  |  | inactive |  | inactive |  |  | 7.76 µM (active) | 27.5 µM (active)
CCC(C)(C)C1CCCCC1OC(C)=O (centres undefined) | inactive | inactive | inactive | inactive | inactive | inactive | inactive | inactive | inactive |  | inactive | inactive |  | inactive | inactive |  |  | 
C[C@]12CCC(=O)C=C1CC[C@@H]1[C@@H]2[C@@H](O)C[C@@]2(C)[C@H]1CC[C@]2(O)C(=O)COC(=O)CCC(=O)O | inactive | inactive | inactive | inactive | inactive | inactive | inactive | inactive | inactive | inactive | inactive | inactive |  | inactive | inactive |  | inactive | inactive
Cc1ccc2oc(CN(Cc3ccccc3)C(=O)Nc3c(F)cc(F)cc3F)c(-c3ccc(Cl)cc3)c2c1 | inactive | inactive | inactive | inactive |  | inactive | inactive | inactive | inactive | inactive | inactive | inactive | inactive | inactive | inactive |  |  | 
CCC(N)(CO)CO | inactive | inactive | inactive | inactive | inactive | inactive | inactive | inactive |  | inactive |  | inactive |  |  | inactive |  | inactive | inactive
CCCCCCCC[P+](CCCCCCCC)(CCCCCCCC)CCCCCCCC | 21.6 µM (active) | 4.3 µM (active) | 0.43 µM (active) | inactive | 34.2 µM (active) | 12.1 µM (active) | 17.1 µM (active) | inactive | 0.483 µM (active) |  | 10.8 µM (active) | inactive | inactive | 68.2 µM (active) | 2.42 µM (active) |  |  | 
CNC(=O)c1ccccc1 | inactive | inactive | inactive | inactive | inactive | inactive | inactive | inactive | inactive | inactive | inactive | inactive | inactive | inactive | inactive |  |  | inactive
Cc1cccc(S(=O)(=O)O)c1C | inactive | inactive | inactive | inactive | inactive | inactive | inactive | inactive |  | inactive |  | inactive | inactive | inactive | inactive |  | inactive | inactive
CCCCC(CC)COP(=O)(O)OCC(CC)CCCC (centres undefined) | inactive | inactive | inactive | inactive | inactive | inactive | inactive | inactive | inactive |  | 68.7 µM (active) and 68.6 µM (active) | inactive |  |  | inactive |  |  | 68.7 µM (active) and 7.7 µM (active)
[Cl][Bi]([Cl])([c]1ccccc1)([c]1ccccc1)[c]1ccccc1 | 12.1 µM (active) | 27.1 µM (active) | 4.83 µM (active) | inactive | inactive | 0.108 µM (active) | 0.136 µM (active) | inactive | 0.0242 µM (active) |  |  | inactive |  | inactive | 60.8 µM (active) | inactive |  | 24.2 µM (active)
CCCCCCCCCCCC[N+](C)(C)CCCCCCCCCCCC | 54.5 µM (active) | 27.3 µM (active) | 30.6 µM (active) | inactive | 54.5 µM (active) | 24.3 µM (active) | 27.3 µM (active) | inactive |  |  | 21.7 µM (active) | inactive | inactive | inactive | 30.6 µM (active) |  |  | 21.7 µM (active)
CCC(CN)=C(c1ccccc1)c1ccccc1 | inactive | inactive | inactive | inactive | inactive | inactive | inactive | inactive |  | inactive |  | inactive | inactive |  |  |  | 23.7 µM (active) | 21.1 µM (active)
